Experimental data taken from PubChem BioAssay (NCATS).
Values joined by “and” are separate entries in the source; they are usually repeats but may differ in a detail not shown here. Identical values can stand only once. Records with an inconclusive call do not appear. Where a call stands in place of a potency, no number is given. Unmarked numbers belong to inactive results. Active and inactive are the calls of the source. The call rests on the fitted dose curve; in most records, active means well fitted curve in the direction sought with a large enough effect; inconclusive means small, poorly fitted or top-dose-only effect, or another doubt; inactive means no such curve, though single readings can be large; an effect the other way counts as inactive or inconclusive.

Assays:
[1] = Viability qHTS for spleen associated tyrosine kinase inhibitor (SYKi) naive MV4-11 cells (AID 1963823); details: MV4-11 AML viability, CellTiter-Glo luminescence, 72 h; series mostly up to 45 µM; further: nearly all actives have a fitted effect of over 40% in size
Outline: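 In this viability screen, compounds acted on SYK inhibitor naive MV4-11 cells for three days (72 hr, 37 C). Remaining viable cells were measured by CellTiter-Glo luminescence following a 10 min room-temperature development.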

[2] = Cellular viability qHTS for adrenocortical cancer (ACC) cell line SW-13 (AID 1963989); details: SW-13 ACC cells viability, CellTiter-Glo, 48 h; activity (max response): stronger effect = lower value; further: nearly all actives have a fitted effect of over 65% in size;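 on activity (max response): cells grown in serum-free medium with ITS supplement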
Outline: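 Viability was read as CellTiter-Glo luminescence after 48 h compound treatment (up to 46 uM final) of SW-13 cells grown serum-free; titration curves were fit with a four-parameter logistic model to give IC50 and efficacy.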

[3] = Cellular viability qHTS for adrenocortical cancer (ACC) cell line NCI-H295R (AID 1963990); details: CellTiter-Glo ATP luminescence, 48 h; series mostly up to 46.1 µM; further: nearly all actives have a fitted effect of over 60% in size
Outline: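 CellTiter-Glo ATP luminescence, read 48 h after compound addition, measured viability of NCI-H295R adrenocortical cells grown serum-free with ITS. Final concentrations spanned up to 46 uM. Data normalized to DMSO and doxorubicin, fitted for IC50 and maximal response.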
Potency means the concentration at half of the fitted maximal effect.

SMILES	Potency [1]	activity (max response) [2]	Potency [3]	Potency [2]
COc1cccc2c1c(O)c(C(=O)N(C)c1ccc(C(F)(F)F)cc1)c(=O)n2C	inactive	-27.3%	inactive	
O=C(O)C1(C(=O)O)CCC1.[NH2-].[NH2-].[Pt+2]	inactive	10.4%	inactive	
Cc1c(F)cccc1NC(=O)Nc1ccc(Cl)c(S(=O)(=O)[C@H]2CCCNC2)c1O	inactive	-7.46%	inactive	
CCOc1ccccc1OCCN[C@H](C)Cc1ccc(OC)c(S(N)(=O)=O)c1	inactive	2.5%	inactive	
CCCCC(CC)COC(=O)c1ccc(N(C)C)cc1 (stereo not given)	inactive	-4.79%	inactive	
CCCCC(CC)COC(=O)/C=C/c1ccc(OC)cc1 (stereo not given)	inactive	1.77%		
COc1cc(F)ccc1-c1ncnc(Nc2cccc(CS(C)(=N)=O)c2)n1 (stereo not given)	1.16 µM (active)		7.08 µM (active)	6.31 µM (active)
NC(=S)N/N=C/c1cccnc1	inactive	-1.7%	inactive	
COc1ccc(C(=O)C2CCN(CC(=O)N(Cc3nc4c(c(=O)[nH]3)COCC4)CC3CC3)CC2)cc1	inactive	0.295%	inactive	
CC[C@]12C=CCN3CC[C@@]4(c5cc([C@@]6(C(=O)OC)C[C@H]7C[C@@H](C(C)(F)F)CN(Cc8c6[nH]c6ccccc86)C7)c(OC)cc5N(C)[C@H]4[C@@](O)(C(=O)OC)[C@@H]1OC(C)=O)[C@@H]32	0.0555 µM (active)		0.548 µM (active)	0.123 µM (active)
O=[N+]([O-])c1cccc(S(=O)(=O)NCCNS(=O)(=O)c2cccc([N+](=O)[O-])c2)c1	inactive	-5.4%	inactive	
C[C@H](CCC(=O)O)[C@H]1CC[C@H]2[C@@H]3[C@H](O)C[C@@H]4C[C@H](O)CC[C@]4(C)[C@H]3CC[C@]12C	inactive	-16.1%	inactive	
Cc1nc(-c2cccnc2)sc1C(=O)Nc1ccccc1-c1cn2c(CN3CCOCC3)csc2n1	inactive	-5.59%	inactive	
Nc1ccc(N)c([N+](=O)[O-])c1	24.3 µM (active)	-20.8%		
CCc1c(-c2ccccc2C)nc2c(C#N)c[nH]n2c1=O	inactive	6.89% and 1.74%	inactive	
Cc1cccn2c(=O)c(-c3nnn[nH]3)cnc12	inactive	-1.53%	inactive	
Cc1ccccc1N=Nc1ccc(N=Nc2c(O)ccc3ccccc23)c(C)c1	inactive	15.2%	inactive	
O=C(/C=C/c1cccnc1)NCCCCC1CCN(C(=O)c2ccccc2)CC1	0.0053 µM (active)			0.0126 µM (active)
CSCC[C@H](NC(=O)[C@H](Cc1c[nH]c2ccccc12)NC(=O)CCNC(=O)OC(C)(C)C)C(=O)N[C@@H](CC(=O)O)C(=O)N[C@@H](Cc1ccccc1)C(N)=O	inactive	1.93%		
CCCC(=O)OCOC(=O)C1=C(C)NC(C)=C(C(=O)OC)C1c1cccc(Cl)c1Cl (stereo not given)	inactive	6.2%		
[2H]c1nc(C)nc([2H])c1-c1cc(NC[C@@H](C)c2cccc3c(C(=O)NC)ccnc23)ncn1	inactive	14.2%	inactive	
Cc1nnc(C(C)C)n1C1CC2CCC(C1)N2CCC(NC(=O)C1CCC(F)(F)CC1)c1ccccc1 (stereo not given)	inactive	-4.92%	inactive	
Cc1nn(Cc2ccccc2Cl)c(C)c1CN(C)CC(O)COc1ccc(Cl)cc1 (stereo not given)	14.8 µM (active)		17.8 µM (active)	25.1 µM (active)
NC(N)=Nc1nc(CSCC/C(N)=N/S(N)(=O)=O)cs1	inactive	9.53%	inactive	
Oc1ccccc1	inactive	8.68%	inactive	
Nc1ccc(C(=O)Oc2ccccc2)c(O)c1	inactive	-6.48%	inactive	
CCCCN1C[C@H](O)[C@@H](O)[C@H](O)[C@H]1CO	inactive	-2.93%	inactive	
O=C(O)CN1C(=O)c2cccc3cccc(c23)C1=O	inactive	-3.53%	inactive	
O=C(O)Cc1ccc(OCCNC[C@H](O)c2ccccc2)cc1	inactive	0.46%	inactive	
CC(C)COCC(CN(Cc1ccccc1)c1ccccc1)N1CCCC1 (stereo not given)	13.3 µM (active) and 14.8 µM (active)		15.8 µM (active)	4.11 µM (active) and 28.2 µM (active)
